Not all results are given here.
aSyn 5UTR act: Activators via SNCA 5'UTR binding, MLPCN | activity score, % (tested at 7.5 µM), hits read low | alpha-synuclein 5'UTR reporter, activators screen | 7.1% of 300,000 active; in the data active = activity score below about -60%
Large screens that a line does not name were inactive.

O=C(NC1=NCCS1)c1cc(-c2ccc(-c3ccccc3)cc2)nc2ccccc12	aSyn 5UTR act -88.2
O=[N+]([O-])c1ccc(Cl)cc1Sc1nc2ccccc2o1	none
C/C(=N\NC(=O)c1ccc(Cl)cc1)c1ccccn1	aSyn 5UTR act -63
c1ccc(-c2nc3nc4ccccc4nc3n2Cc2ccco2)cc1	aSyn 5UTR act -106
CCOc1ccc(NC(=S)NC(=O)/C=C/c2ccc(Br)cc2)c([N+](=O)[O-])c1	aSyn 5UTR act -79
Cc1cccc(Nc2nc3ccccc3s2)c1C	aSyn 5UTR act -180.9
O=C(Cc1csc(Nc2nc(=S)[nH]c3ccccc23)n1)NCCCN1CCN(c2ccccc2F)CC1	none
CCc1nc2oc3ccc(C)cc3c(=O)c2cc1C(=O)OC	aSyn 5UTR act -201
COc1ccc(OCc2cc(C(=O)NCC3CCCCO3)no2)c(Cl)c1 (stereo not drawn)	aSyn 5UTR act -152
COc1ccc(NC(=O)NC2CCCCC2C)cc1 (stereo not drawn)	aSyn 5UTR act -81
COc1ccc(OCc2cc(C(=O)N3CCC(c4ccccc4)CC3)no2)c(Cl)c1	aSyn 5UTR act -63
CCN1CCN(CCCNC(=O)c2ccc(/C=C3/Oc4ccccc4N(Cc4cccc(C)c4)C3=O)cc2)CC1	none
Cc1ccn2cc(C(=O)Nc3nnc(C)s3)nc2c1	aSyn 5UTR act -111
O=C(Nc1nc2ccccc2s1)c1ccc(OCC2CCCO2)cc1 (stereo not drawn)	aSyn 5UTR act -89
Cc1nc2c(ccc3c2ccc2nc(C)sc23)s1	aSyn 5UTR act -113
O=C(N/N=C/c1ccc[nH]1)c1ccc2c(c1)OCO2	aSyn 5UTR act -93
CC(=O)c1cc2c(=O)c3ccccc3oc2nc1C	aSyn 5UTR act -116
Cc1ccc(/C=C2\SC(=S)N(CC3CCCO3)C2=O)o1 (stereo not drawn)	aSyn 5UTR act -68
[O-][n+]1onc2c3cc(-c4ccccc4)nnc3ccc21	aSyn 5UTR act -99.5
CCCC(=O)Nc1ccc(NC(=O)c2ccccc2F)cn1	aSyn 5UTR act -90
O=C(Nc1nc(COc2ccccc2)cs1)C1CCC1	aSyn 5UTR act -103
Cc1c(C(=O)Nc2nc3ccccc3[nH]2)cccc1[N+](=O)[O-]	aSyn 5UTR act -167
CC(C)c1ccc(Nc2nnc(SCC(=O)Nc3ncc(S(=O)(=O)c4ccc([N+](=O)[O-])cc4)s3)s2)cc1	aSyn 5UTR act -66
CC1CCC(NC(=O)c2ccc3nc[nH]c3c2)CC1 (stereo not drawn)	aSyn 5UTR act -81
O=C(Nc1nccs1)C(Br)C(Br)c1ccccc1 (stereo not drawn)	aSyn 5UTR act -75.1
Cc1ccc(CCNC(=O)NC(C)(C)C)cc1	aSyn 5UTR act -94.2
Cc1cc(NC(=O)c2cc(-c3ccco3)on2)nn1Cc1ccc(Cl)cc1	aSyn 5UTR act -71
Cc1ccc(NC(=O)c2ccnc(C(C)(C)C)c2)cc1	aSyn 5UTR act -127
c1ccc2oc(-c3csc(NCC4CCCO4)n3)cc2c1 (stereo not drawn)	aSyn 5UTR act -110
Cc1cccc(-n2ncc3c(N4CCC5(CC4)OCCO5)ncnc32)c1	aSyn 5UTR act -82
c1ccc(Nc2scc(-c3ccccc3)[n+]2Cc2ccco2)cc1	aSyn 5UTR act -222
CC(=Nc1cc(C(=O)c2ccccc2)ccc1N)C1=C(O)CC(C)(C)CC1=O	aSyn 5UTR act -76.4
Oc1cccc(NC(=S)N=Nc2c(O)[nH]c3ccccc23)c1	aSyn 5UTR act -158.2
CCCCC(=O)Nc1cc2nn(-c3ccc(OC)cc3)nc2cc1C	aSyn 5UTR act -67
CC1CCCC(C)N1C(=O)c1cc(-c2ccc3c(c2)OCO3)on1 (stereo not drawn)	aSyn 5UTR act -131
CCc1ccc2oc(-c3cc(N)ccc3Cl)nc2c1	aSyn 5UTR act -63
CCCn1nnnc1SCC(=O)c1ccc2c(c1)OCCO2	aSyn 5UTR act -82.6
COc1ccc(Nc2nc(-c3cccs3)cs2)c(OC)c1	aSyn 5UTR act -195.6
C/C(N)=C(/C#N)C(=O)CSc1nn(-c2ccc(Cl)cc2)c(=S)s1	aSyn 5UTR act -74
N/C(=N\OC(=O)CCc1ccccc1)c1ccccc1Cl	aSyn 5UTR act -70
O=C(/C=C/c1cccc([N+](=O)[O-])c1)c1cccs1	aSyn 5UTR act -77
CC(C)(C)c1ccc(S(=O)(=O)NCC(=O)Nc2ccc(-c3nc4ccccc4s3)cc2)cc1	aSyn 5UTR act -101
CC(=O)NNc1ncnc2c1cnn2-c1ccc(C)c(Cl)c1	aSyn 5UTR act -69
COc1cccc(/C=N/NC(=O)c2c(C)nc3ccc(Br)cn23)c1O	none
O=C(Cc1sc(Nc2ccccc2)nc1-c1ccccc1)NCc1ccccc1	aSyn 5UTR act -123
COc1ccc(C2Nc3ccccc3C(=O)N2c2ccc(C)cc2)cc1Cn1nnc2ccccc21 (stereo not drawn)	aSyn 5UTR act -121.6

High-throughput results (PubChem)
